# Results filed as inconclusive are left out. Activity calls are given as the source filed them. The call rests on the fitted dose curve; in most records, active means well fitted activation curve with a large enough effect in the repeat runs; inconclusive means weak or mixed curves; inactive means no such curve, though single readings can be large or run the other way.
# Molecular target: Nuclear receptor subfamily 1 group I member 3 (Homo sapiens) (UniProt Q14994)
# Assay: qHTS assay to identify small molecule agonists of the constitutive androstane receptor (CAR) signaling pathway (AID 1224839); further: nearly all actives have a fitted effect of over 15% in size;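 on activation: HepG2 cells stably carrying human CAR and a CYP2B6 luciferase reporter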
# Settings: HepG2 hCAR CYP2B6-luciferase, agonist mode, 24 h; series mostly up to 92.4 µM; activation: at the top concentration
# From the text: National Center for Advancing Translational Sciences [NCATS] NIH Chemical Genomics Center [NCGC] U.S. Environmental Protection Agency [EPA] National Institutes of Environmental Health Sciences [NIEHS] National Toxicology Program [NTP] Assay overview: The constitutive androstane receptor (CAR) is a nuclear receptor which regulates multiple drug metabolizing enzymes (DMEs) and transporters. Activating CAR will generally increase the transcription and subsequent translation of CYP2B6 and CYP3A4. These two DMEs represent about 50% of the drug metabolizing potential in the body. […] Recently, there have also been studies performed indicating CARs role in energy metabolism and cancer therapy. Therefore, inducing CARs activity could have a potential effect on diabetes and cancer. Identifying environmental toxins and compounds which modulate CAR, through the use of the Tox21 10K compound collection, will be an important step in determining the toxicity and potential therapeutic effects these factors will have on the human body.
# Assay Protocol Summary: A double-stable (hCAR and CYP2B6-2.2kb) transfected cell line, derived from human hepatoma (HepG2) cells, was utilized for the duration of the quantitative high-throughput screens. The HepG2-CYP2B6-hCAR cells suspended in DMEM culture medium supplemented with 10% FBS, 5 ug/mL blasticidin, 0.5 mg/mL geneticin, 100 U/mL penicillin and 100 ug/mL streptomycin were dispensed at 2500 cells/4 uL/well in 1536-well white solid bottom plates using a Multidrop Combi. After the assay plates were incubated at 37 C/5% CO2 for 4 hrs, 23 nL of compounds at 15 concentrations (from 5-48 columns) or positive control (from 1 to 4 columns) were transferred to the assay plates using a Pintool station. One uL of PK11195, was added using a Flying Reagent Dispenser to generate a final concentration of 0.75 uM PK11195 inside each well. After a 24 hr incubation period at 37 C/5% CO2, four uL of ONE-Glo reagent was added into the assay plates using a Flying Reagent Dispenser. After a 30 min incubation period at room temperature, the luminescence intensity in the assay plates was measured using a ViewLux plate reader.
# On the % scale 0 is the no-effect control and ±100 the full control effect; potency means the concentration at half of the fitted maximal effect.
# Chain of Nuclear receptor subfamily 1 group I member 3 (Homo sapiens) (Q14994 whole entry, looked up): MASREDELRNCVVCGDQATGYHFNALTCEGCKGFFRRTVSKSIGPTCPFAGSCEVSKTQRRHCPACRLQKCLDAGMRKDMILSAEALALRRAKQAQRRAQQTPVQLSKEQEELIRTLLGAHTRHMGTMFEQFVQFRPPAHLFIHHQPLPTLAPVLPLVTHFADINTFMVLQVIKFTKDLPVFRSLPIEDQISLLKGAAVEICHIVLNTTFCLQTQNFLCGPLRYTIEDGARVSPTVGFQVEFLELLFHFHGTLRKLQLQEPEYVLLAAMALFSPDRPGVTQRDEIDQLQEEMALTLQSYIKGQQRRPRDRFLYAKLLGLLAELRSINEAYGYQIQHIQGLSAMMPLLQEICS
Compound,activation,Potency
CCCCN(N=O)C(=N)N[N+](=O)[O-],-6.38% (inactive),
CCOC(=O)COc1cc(-c2nn(C)c(OC(F)F)c2Cl)c(F)cc1Cl,3.63% (inactive),
CC(C)=CCOc1c2occc2cc2ccc(=O)oc12,,10.6 µM (active)
Cl/C=C\C[N+]12CN3CN(CN(C3)C1)C2,-8.36% (inactive),
COc1c(C(C)(C)C)cc([N+](=O)[O-])c(C)c1[N+](=O)[O-],,24.1 µM (active)
CCC(C)(NC(=O)c1cc(Cl)c(C)c(Cl)c1)C(=O)CCl (stereo not given),-20.9% (inactive),
COC(N)=O,0.092% (inactive),
CN1C(=O)NC(=O)C(C)(C2=CCCCC2)C1=O (stereo not given),2.64% [at 42.5 µM] (inactive),
N#Cc1cc(I)c(O)c(I)c1,-2.15% (inactive),
O=[N+]([O-])c1ccccc1CCl,5.92% (inactive),
CCCCCCCCCC(=O)O[C@H]1CC[C@H]2[C@@H]3CCC4=CC(=O)CC[C@@H]4[C@H]3CC[C@]12C,-1.94% [at 42.5 µM] (inactive),
O=C1C(=O)c2cccc3cccc1c23,,61.1 µM (active)
O=NN1CCNCC1,0.753% (inactive),
O=C1NCN(c2ccccc2)C12CCN(CCCOc1ccc(F)cc1)CC2,-12.9% [at 42.5 µM] (inactive),
O=[N+]([O-])C(Br)(CO)CO,-2.12% (inactive),
COP(=S)(Oc1cc(Cl)c(Br)cc1Cl)c1ccccc1 (stereo not given),,30.6 µM (active)
CCCCOC(=O)c1ccccc1C(=O)OCc1ccccc1,,54.5 µM (active)
O=C(CBr)Nc1ccc(Cl)cc1C(=O)c1ccccc1F,,26.6 µM (active)
COP(=S)(OC)Oc1cc(Cl)c(I)cc1Cl,,54.5 µM (active)
CCCCCC[N+](=O)[O-],-0.357% (inactive),

Compound,activation,Potency
O=C(O)COc1ccc(Cl)cc1,-1.52% (inactive),
CC(C)N(CCC(C(N)=O)(c1ccccc1)c1ccccn1)C(C)C (stereo not given),-0.159% [at 42.5 µM] (inactive),
Cc1ccccc1CCl,-2.3% (inactive),
CC1Sc2c(C(=O)O)c(=O)c3cc(F)c(N4CCNCC4)cc3n21 (stereo not given),-3.37% [at 42.5 µM] (inactive),
CC(=O)c1cc2c(cc1C)C(C)(C)C(C)CC2(C)C (stereo not given),,24.3 µM (active)
C[C@H]1CNCCc2ccc(Cl)cc21,-0.943% [at 42.5 µM] (inactive),
C=CC(=O)OCC(C)C,-2.96% (inactive),
O=C(NC(=O)c1c(F)cccc1F)Nc1cc(Cl)c(Oc2ncc(C(F)(F)F)cc2Cl)c(Cl)c1,9.53% (inactive),
CCCC(Cn1cncn1)c1ccc(Cl)cc1Cl (stereo not given),,61.1 µM (active)
CO[C@@H]1[C@H](OC(=O)NC(=O)CCl)CC[C@]2(CO2)[C@H]1[C@@]1(C)O[C@@H]1CC=C(C)C,-1.38% [at 19 µM] (inactive),
O=C(O)C1(c2ccc3c(c2)OC[C@H](Cc2ccc(-c4ccccc4)cc2)[C@H]3O)CCCC1,-3.08% (inactive),
CCOP(=O)(OCC)Oc1ccc([N+](=O)[O-])cc1,,inactive
NC(=O)C(Cl)(Cl)Cl,1.36% (inactive),
COc1nn(CSP(=S)(OC)OC)c(=O)s1,,54.5 µM (active)
N#CCC#N,-18.9% (inactive),
CNC(C)Cc1ccccc1OC (stereo not given),-0.901% [at 42.5 µM] (inactive),
O=C(N[C@H](c1ccccc1)[C@@H]1CN2CCC1CC2)c1c(Cl)ccc(C(F)(F)F)c1Cl,-26.4% (inactive),
O=[N+]([O-])c1ccc(F)c([N+](=O)[O-])c1,3.53% (inactive),
C=C(C#N)CCC#N,1.8% (inactive),
N#C/C(N)=C(/N)C#N,3.37% (inactive),

# Source: PubChem BioAssay (Tox21)
